# The sample as a whole holds a higher share of hits than the screen did.
# HT1080-NT tox = qHTS for induction of synthetic lethality in tumor cells producing 2HG: qHTS for the HT-1080-NT fibrosarcoma cell line. HT-1080-NT fibrosarcoma viability, CellTiter-Glo ATP luminescence, 48 h. Potency, µM (highest dose often 46.1 µM), usual class: cytotoxic. hit rate 1.6% among 360,000;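 also: NT is the 2HG producing partner of a matched IDH1 knockdown line; nearly all actives have a fitted effect of over 55% in size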
#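 750 cells/well, RPMI + 5% FBS; 2 h settle, compound pin-transfer, 48 h at 37 degrees C. CellTiter-Glo 10 min RT, luminescence. Normalized to DMSO and media-only wells.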
# DT40 TDP1 CPT = qHTS for Inhibitors of human tyrosyl-DNA phosphodiesterase 1 (TDP1): qHTS in cells in presence of CPT. chicken DT40 Tdp1-/-;hTDP1 cells + 20 nM CPT, ATP luminescence, 48 h. Potency, µM (top dose mostly 46.2 µM), most hits filed as inhibitors. hit rate 12% among 420,000; also: nearly all actives have a fitted effect of over 55% in size
#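 Chicken DT40 Tdp1-/- cells stably complemented with human TDP1 were seeded at 400 cells/well in medium containing 20 nM camptothecin, exposed to pin-transferred compounds, and grown at 37 °C for at least 48 hr. Viability was read as ATP luminescence.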
# TDP1 cell noCPT = qHTS for Inhibitors of human tyrosyl-DNA phosphodiesterase 1 (TDP1): qHTS in cells in absence of CPT. DT40 Tdp1-/- hTDP1 cells, no CPT, ATP luminescence, 48 h. Potency, µM (doses to about 46.2 µM), hits mostly inhibitors. hit rate 15% among 420,000; also: nearly all actives have a fitted effect of over 55% in size
#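 Growth kinetics read by CellTiter-Glo luminescence after ≥48 hr at 37 °C. Cells: DT40 Tdp1-/- stably carrying human TDP1, 400 per well, compound exposure in the absence of CPT (DMSO vehicle).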
# HT1080 IDH1KD tx = qHTS for induction of synthetic lethality in tumor cells producing 2HG: qHTS for the HT-1080-IDH1KD cell line | HT-1080 IDH1 knockdown viability, ATP luminescence, 48 h | Potency, µM (series often up to 46.1 µM), actives largely listed as cytotoxic | hit rate 2% among 360,000
#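 Using the IDH1-knockdown HT-1080 line run in the same batch and compound series as the NT line, viability after 48 h at 37 °C was determined by CellTiter-Glo luminescence and expressed as % activity.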
# ALOX12 inh = Primary qHTS assay for inhibitors of human arachidonate 12S-lipoxygenase (ALOX12): Round 2 | Polyunsaturated fatty acid lipoxygenase ALOX12 (Homo sapiens), P18054 | purified 12hLO, xylenol orange hydroperoxide absorbance | Potency, µM (highest dose often 108 µM), most hits filed as inhibitors | hit rate 1.1% among 580,000 | AID 1671190, 2021
# Target sequence (P18054 whole entry, looked up): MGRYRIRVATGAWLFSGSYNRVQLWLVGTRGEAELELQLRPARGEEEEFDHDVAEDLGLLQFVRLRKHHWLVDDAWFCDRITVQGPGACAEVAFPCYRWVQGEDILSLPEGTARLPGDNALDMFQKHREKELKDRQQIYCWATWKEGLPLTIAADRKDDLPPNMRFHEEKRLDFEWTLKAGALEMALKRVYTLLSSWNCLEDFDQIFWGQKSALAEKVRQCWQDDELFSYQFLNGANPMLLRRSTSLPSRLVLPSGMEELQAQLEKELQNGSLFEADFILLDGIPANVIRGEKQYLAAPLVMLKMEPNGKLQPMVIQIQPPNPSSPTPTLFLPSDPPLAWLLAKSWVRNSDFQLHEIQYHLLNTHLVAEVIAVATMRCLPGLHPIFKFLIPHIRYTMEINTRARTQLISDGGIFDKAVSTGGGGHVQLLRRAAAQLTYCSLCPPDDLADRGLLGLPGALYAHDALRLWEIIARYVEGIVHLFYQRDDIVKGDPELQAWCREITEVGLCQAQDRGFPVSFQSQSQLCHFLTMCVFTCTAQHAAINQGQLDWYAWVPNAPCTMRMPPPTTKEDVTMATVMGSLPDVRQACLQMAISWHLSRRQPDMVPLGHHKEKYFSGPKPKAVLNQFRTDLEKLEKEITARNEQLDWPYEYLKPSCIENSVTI
#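 Purified human 12hLO at 150 nM in 25 mM Hepes, 0.01% Triton X-100, pH 7.0, preincubated 15 min at room temperature with compound. Reaction started with 40 uM arachidonic acid, 30 min at room temperature. Hydroperoxide measured by Fe-xylenol orange, 573/405 nm absorbance ratio.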
# IL1B secr inh = qHTS for Inhibitors of Inflammasome Signaling: IL-1-beta AlphaLISA Primary Screen; THP-1 LPS/ATP IL-1B secretion, AlphaLISA, 16 h; active compounds read low; activity change, % at 57.5 µM; hit rate 4.7% among 360,000; in the data active = activity change below about -50%; inconclusive = mostly about -30% to -49%
#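 Secreted IL-1B measured by AlphaLISA bead assay after 16 h compound exposure of THP-1 cells; compounds (final up to 57.5 uM) added 1 h before LPS (250 ng/mL) and ATP (1.25 mM) stimulation; lower signal means less secretion.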
# Hits are given with their value; - = inactive; ? = inconclusive; . = not tested or not shown; [ ] = another dose, or the depositor's remark. Unless noted, calls follow the shape of the dose curve; as a rule, active = well fitted curve in the direction sought with a large enough effect; inconclusive = small, poorly fitted or top-dose-only effect, or another doubt; inactive = no such curve, though single readings can be large; an effect the other way counts as inactive or inconclusive.
SMILES,HT1080-NT tox,DT40 TDP1 CPT,TDP1 cell noCPT,HT1080 IDH1KD tx,ALOX12 inh,IL1B secr inh
Cc1cc(NC(=O)c2cc(-c3ccccc3C)nc3ccccc23)no1,-,?,20.6µM,-,?,-
CCCC(=O)N(CC(=O)Nc1sc(C)c(C)c1C(N)=O)Cc1ccccc1,-,12µM,6.5µM,-,-,-
Cc1ccc(-c2nnc(C3CN(C(=O)c4cc(F)cc(F)c4)CC34CCOCC4)o2)cc1 (stereo unspecified),.,.,.,.,-,.
N#Cc1c(NC(=O)CSc2ncn[nH]2)sc2c1CCCC2,-,?,?,-,-,-
COc1ccc(Cn2nnnc2C(CC(C)C)N2CCN(c3ccccc3)CC2)cc1 (stereo unspecified),-,18µM,15µM,-[9.24 µM],-,-
O=C(Nc1ccc(O)c2c(=O)cc(-c3ccccc3Cl)oc12)c1ccc(Cl)c(Cl)c1,-,-,-,-,?,-
CCOC(=O)c1sc(NC(=O)N2CCN(CC)CC2)c(C(=O)OCC)c1C,.,.,.,.,-,.
O=C(c1ccc(F)cc1)N1c2ncnn2C2(CCCCC2)[C@@H]2CCCC[C@@H]21,.,?,20.6µM,.,-,.
CCOc1ccccc1C1CC(=O)NC2=C1C(=O)CCC2 (stereo unspecified),?,?,16µM,23µM,-,-
COc1ccc(-c2nnc([C@H]3CCN(Cc4ccc(F)c(F)c4)C3)o2)cc1,.,.,.,.,-,.
COc1ccc(CCNc2nc(SCc3ccc(F)cc3)nc3ccccc23)cc1OC,.,7.31µM,7.31µM,.,-,.
CCc1nc2ccc(C(=O)NCc3cccs3)cc2nc1CC,.,.,.,.,-,.
CC(C)=CCC/C(C)=C/CNCC(O)CN1CCOCC1 (stereo unspecified),.,.,.,.,0.63µM,.
COc1ccc(NC(=O)c2oc3ccccc3c2CSC)cn1,-,-,?,-,-,-
C[C@@H]1CCCCO[C@@H](CN(C)Cc2ccc(Cl)c(Cl)c2)[C@@H](C)CN([C@H](C)CO)C(=O)c2cc(NC(=O)Nc3ccccc3)ccc2O1,?,23.1µM,20.6µM,?,-,?
Cc1cccc(NC(=O)CSc2nnc(CNC(=O)c3ccc(S(=O)(=O)N(C)C)cc3)n2-c2cccc(C)c2)c1,-,16.4µM,?,-,-,-
CNCCCCOc1ccc(C(C)(C)C)cc1Cl,-,?,?,-,?,-55
CCCCCC(=O)Nc1nc2c(s1)C[C@@H]1[C@](C)(CO)[C@H](O)CC[C@@]1(C)[C@@H]2CC(=O)NCc1cc(F)cc(F)c1,.,.,.,.,-,.
CCOCc1c(C(=O)OCC(=O)Nc2ccc(C)c(S(=O)(=O)N(C)C)c2)oc2ccccc12,-,?,21µM,-,-,-
Clc1ccc(OCCN2CCN(c3ncnc4sccc34)CC2)cc1,-,0.58µM,0.58µM,23µM,-,-
COc1cccc(CNS(=O)(=O)c2ccc3c(c2)CCN3C(=O)C2CC2)c1,-,?,?,-,-,-
Cc1ccc(-c2noc(CNC(=O)CN(C)S(=O)(=O)c3ccc(Cl)cc3)n2)cc1,.,.,.,.,-,.
Cc1ccc(C)c(NC(=S)NC(NC(=O)N(C)C)C(Cl)(Cl)Cl)c1 (stereo unspecified),-,-,-,-[9.24 µM],?,-
CCCCCCCN(C(=O)CCl)c1cccc(C)c1,-,?,23.1µM,?,-,-105.2
NC(N)=N/N=C(\N=Nc1ccccc1)c1cccc2cccnc12,-,23µM,21µM,?,-,-
Cc1ccc(C(C)NS(=O)(=O)c2cccs2)cc1 (stereo unspecified),.,.,.,.,-,.
CC(C)C[C@H]1CN([C@@H](CC(C)C)CN2CCCC2CN2C(=S)NC[C@@H]2Cc2ccc(O)cc2)C(=S)N1CCc1ccccc1 (stereo partly specified),-,?,?,?,?,-

# High-throughput results from PubChem BioAssay.
